Only some compounds are listed: those with a hit (about 18% of all), similar ones and a draw of the others.
IL1B secr inh = inflammasome signaling inhibition, IL-1 beta readout. THP-1 LPS/ATP IL-1B secretion, AlphaLISA, 16 h; hits give low values. AID 743279. 360,000 compounds, 4.7% hits. activity change, % at 57.5 µM; in the data active = activity change below about -50%; inconclusive = mostly about -30% to -49%; also: % is scaled to controls: 0 for no effect and ±100 for the full control effect
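Secreted IL-1B measured by AlphaLISA bead assay after 16 h compound exposure of THP-1 cells; compounds (final up to 57.5 uM) added 1 h before LPS (250 ng/mL) and ATP (1.25 mM) stimulation; lower signal means less secretion.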
TDP1 cell noCPT = qHTS for Inhibitors of human tyrosyl-DNA phosphodiesterase 1 (TDP1): qHTS in cells in absence of CPT; 420,000 compounds, 15% hits; DT40 Tdp1-/- hTDP1 cells, no CPT, ATP luminescence, 48 h; Potency, µM (highest dose often 46.2 µM), for the others: at the highest dose activity change, negative = growth inhibition, most hits filed as inhibitors; also: potency is read from the fitted curve at half-maximal effect; % is scaled to controls: 0 for no effect and ±100 for the full control effect; nearly all actives have a fitted effect of over 55% in size
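A cellular qHTS used chicken DT40 cells lacking endogenous Tdp1 but carrying stably transfected human TDP1. Compounds were applied without camptothecin, and cell growth kinetics were judged by ATP-dependent luminescence after ≥48 hr.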
TGFb inhibitor = TGF-b pathway inhibition; HepG2 CAGA-GFP TGF-b/SMAD3 reporter, GFP fluorescence, 18 h; TGF-beta stimulated, 500 pg/mL final; AID 588855; 410,000 compounds, 1.2% hits; Potency, µM (top dose mostly 46.1 µM), inactives show at the top dose activity, negative = inhibition, hits mostly inhibitors; also: potency is read from the fitted curve at half-maximal effect; % is scaled to controls: 0 for no effect and ±100 for the full control effect; nearly all actives have a fitted effect of over 65% in size
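Per well, imaged GFP fluorescence of HEPG2 CAGA-GFP cells gives the signal; cells get compound, then TGF-beta (500 pg/mL final), 18 h at 37 degrees C; %Activity versus -TGF-beta and +DMSO controls.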
TDP1 inh = TDP1 (human) enzyme inhibition | recombinant TDP1, AlphaScreen DNA substrate cleavage | Potency, µM (doses to about 130 µM), for inactives: at the highest dose activity change, negative = inhibition, most hits filed as inhibitors | Q9NUW8 | AID 485290 | 350,000 compounds, 0.28% hits; also: potency is read from the fitted curve at half-maximal effect; % is scaled to controls: 0 for no effect and ±100 for the full control effect; nearly all actives have a fitted effect of over 40% in size
Target sequence (Q9NUW8 whole entry, looked up): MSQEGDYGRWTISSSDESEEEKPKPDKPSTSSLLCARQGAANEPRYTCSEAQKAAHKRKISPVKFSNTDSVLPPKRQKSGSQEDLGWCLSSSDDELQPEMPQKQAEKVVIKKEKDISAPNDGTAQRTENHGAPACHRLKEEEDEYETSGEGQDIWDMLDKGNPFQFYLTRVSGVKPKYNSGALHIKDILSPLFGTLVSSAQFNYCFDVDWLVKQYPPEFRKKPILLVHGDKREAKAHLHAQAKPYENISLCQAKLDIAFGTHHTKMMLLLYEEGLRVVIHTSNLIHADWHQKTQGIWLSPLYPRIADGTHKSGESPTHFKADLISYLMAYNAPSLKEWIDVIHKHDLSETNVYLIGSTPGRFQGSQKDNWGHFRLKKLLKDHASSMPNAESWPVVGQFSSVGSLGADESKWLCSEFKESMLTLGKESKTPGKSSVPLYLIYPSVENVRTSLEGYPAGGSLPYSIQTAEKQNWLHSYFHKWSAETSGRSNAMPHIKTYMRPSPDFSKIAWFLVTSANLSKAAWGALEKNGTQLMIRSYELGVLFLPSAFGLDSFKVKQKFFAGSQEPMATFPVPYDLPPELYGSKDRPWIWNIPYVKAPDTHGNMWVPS
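Recombinant human Tdp1 (E. coli-expressed, 1 nM final) preincubated with compounds 15 min at room temperature, then 5'-biotin/3'-phosphotyrosine-FITC DNA substrate (15 nM final) added for 5 min. AlphaScreen beads (10 ug/ml final) added 10 min; cleavage lowers signal.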
DT40 TDP1 CPT = DT40-hTDP1 cell growth loss with CPT. chicken DT40 Tdp1-/-;hTDP1 cells + 20 nM CPT, ATP luminescence, 48 h. Potency, µM (doses to about 46.2 µM), for inactives: at the top dose activity change, negative = growth inhibition, hits mostly inhibitors. 420,000 compounds, 12% hits; also: potency is read from the fitted curve at half-maximal effect; % is scaled to controls: 0 for no effect and ±100 for the full control effect; nearly all actives have a fitted effect of over 55% in size
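Chicken DT40 Tdp1-/- cells stably complemented with human TDP1 were seeded at 400 cells/well in medium containing 20 nM camptothecin, exposed to pin-transferred compounds, and grown at 37 °C for at least 48 hr. Viability was read as ATP luminescence.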
HepG2 tox = kills HepG2 cells in TGF-b inhibitor counter-screen; HepG2 CAGA-GFP viability, ATP luminescence, 18 h; Potency, µM (highest dose often 46.1 µM), for the others: top-dose activity change, negative = cytotoxicity, most hits filed as cytotoxic; 410,000 compounds, 0.76% hits; AID 588856; also: potency is read from the fitted curve at half-maximal effect
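HepG2 CAGA-GFP cells (1000/well, DMEM with 1% FBS) received compound, then TGF-beta at 500 pg/mL final, and were incubated 18 hours at 37 degrees C. Viability was read by CellTiter-Glo luminescence. Media-only wells were set as complete cell-killing and DMSO as no toxicity.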
* hit, by the source's call; ? = inconclusive; nt = no result given; [ ] = another dose, or the depositor's remark. Unless noted, calls follow the shape of the dose curve; as a rule, active = well fitted curve in the direction sought with a large enough effect; inconclusive = small, poorly fitted or top-dose-only effect, or another doubt; inactive = no such curve, though single readings can be large; an effect the other way counts as inactive or inconclusive.

SMILES	IL1B secr inh	TDP1 cell noCPT	TGFb inhibitor	TDP1 inh	DT40 TDP1 CPT	HepG2 tox
COc1cc(OC)c(/C=C2\SC(=O)N(CC(=O)Nc3ccccc3F)C2=O)c(OC)c1	-6.8	20.6µM*	1.4%	nt	?	-78.0%
FC(F)(F)c1ccc(C2=Nc3ccccc3NC(c3cccs3)=N2)cc1	nt	?	-11.9%	7.0%	-16.2%	-40.3%
CCOC(=O)c1ccc(-n2c(CCC(=O)O)ccc2-c2cccs2)cc1	-69.6*	?	-9.6%	5.3%	-18.7%	-8.2%
CC(=O)Oc1c(C)c(=O)n(C)c2ccccc12	-89.1*	-1.6%	-3.7%	0.6%	-14.5%	-0.1%
O=C(N/C(=C/c1cccc(Br)c1)C(=O)N1CCOCC1)c1ccco1	-13.8	1.4%	-4.0%	nt	-1.5%	1.6%
Cc1ccc(S(=O)(=O)Nc2ccc(OCC(=O)N3CCOCC3)cc2)c(C)c1NS(C)(=O)=O	-1.4	-5.9%	-19.9%	14.0%	-1.0%	11.4%
COc1ccc(CN(C)C[C@@H]2OCCCC[C@H](C)Oc3ccc(NC(=O)Nc4ccc(F)cc4)cc3C(=O)N([C@H](C)CO)C[C@H]2C)cc1	?	?	?	nt	?	25.1µM*
CC/C(=N\Nc1ccnc2cc(Cl)ccc12)c1ccc(O)cc1	-20.2	?	-6.9%	nt	?	-13.4%
CCOC(=O)[C@]12CCCC=C1N(Cc1ccc3c(c1)OCO3)C(=O)[C@H](CC(=O)N1CCN(C(=O)C3CC3)CC1)C2	24.8	?	nt	nt	?	nt
Cc1ccc(NC(=O)C2SC(=Nc3ccccc3)C(C(=O)Nc3ccc(Cl)cc3)=C2N)cc1 (stereo not drawn)	-15.6	18.4µM*	-26.0%	2.6%	6.51µM*	2.0%
O=C(NCCN1Cc2ccccc2OC(c2ccsc2)C1)c1ccc2[nH]ccc2c1 (stereo not drawn)	nt	-24.9%	nt	nt	-1.6%[9.04 µM]	nt
O=C(NCc1ccccc1)c1nc(-c2c(F)cccc2F)oc1-c1ccccc1	4.8	18.4µM*	nt	nt	?	nt
COc1ccc(NC(=O)c2nnn(CC(=O)Nc3cccc(C)c3C)c2N)c(OC)c1	nt	-8.5%	nt	2.1%	-25.9%	-6.2%
Cc1nn(C)c(Cl)c1NC(=O)OCc1ccc(Cl)cc1Cl	-3.7	13µM*	?	5.9%	14.6µM*	-11.3%
Cc1[nH]n(C(N)=S)c(=O)c1N=Nc1ccc(S(=O)(=O)N2CCCCCC2)cc1	0.0	20.6µM*	-0.8%	12.4%	?	-28.6%
OCCC1CN(Cc2cccc3nonc23)CCN1Cc1ccsc1 (stereo not drawn)	10.8	-15.3%	4.7%	4.8%	-10.5%	7.7%
Cc1cc(C)c(S(=O)(=O)N2CCN(C(=O)C3CCCO3)CC2)c(C)c1 (stereo not drawn)	9.3	-10.6%	-21.4%	0.1%	-28.1%	-3.3%
COC(=O)c1ccccc1NC(=O)Cn1cnc2ccc(S(=O)(=O)N3CCC(C)CC3)cc2c1=O	9.4	-3.3%	-3.3%	2.2%	5.2%	-45.7%
COC(=O)c1c(C)[nH]c(C(=O)/C=C/c2ccc(C)cc2)c1C	14.0	-2.9%	-7.5%	4.8%	-15.7%	1.9%
Cc1ccc(S(=O)(=O)N(C)CC(=O)N(C)CCOc2ccccc2)cc1	-6.0	?	-11.2%	nt	?	-28.0%
CN(C)C(=O)OCC1COc2ccccc2O1 (stereo not drawn)	-17.5	-8.1%	9.3%	2.7%	3.4%	-4.7%
Cc1cccc(Cc2cnc(N3C(=N)SC(C)C3=O)s2)c1 (stereo not drawn)	-84.4*	18.4µM*	?	10.5%	?	-45.1%
COc1ccc2nc3sc(C(=O)NCCN4CCc5ccccc5C4)cc3cc2c1	28.8	16.4µM*	-15.2%	-1.1%	20.6µM*	-37.8%
COC/C=C/C1=CC2=CC(=O)C(C)(OC(=O)c3cnc4ccccc4n3)C(=O)C2=CN1Cc1ccc(OC)cc1 (stereo not drawn)	-60.1*	?	?	8.0%[12.3 µM]	23.1µM*	-4.0%
COc1cccc(-c2c(C(=O)N/N=C/c3ccsc3)nnn2-c2nonc2N)c1	-7.9	-9.0%	5.0%	1.3%	-1.6%	-4.4%
SMILES	IL1B secr inh	TDP1 cell noCPT	TGFb inhibitor	TDP1 inh	DT40 TDP1 CPT	HepG2 tox
Cc1ccc(NC(=O)C2(c3cccs3)CCOCC2)cc1Cl	nt	?	-27.9%	-2.6%	25.9µM*	-12.8%
CC(=O)Oc1ccc(-c2cccc(C(=O)OCC(=O)N(C)c3ccccc3)c2)cc1	0.0	23.1µM*	-20.7%	5.3%	?	-28.8%
COc1ccc(S(=O)(=O)NC(CC(C)C)C(=O)NC(C)c2cccs2)cc1 (stereo not drawn)	8.0	-6.4%	2.1%	-0.4%	-20.4%	-3.2%
COc1cccc(NC(=O)CCSc2nc(-c3ccco3)cc(C(F)(F)F)n2)c1	nt	?	-17.2%	-4.2%	?	-11.2%
CC#CC#Cc1cccc(=O)o1	-74.9*	?	-7.8%	nt	?	0.8%
C=CCOC(=O)C1=C[C@H](c2csc3ccccc23)C[C@H](OCc2ccc(CO)cc2)O1	-0.1	20.6µM*	-30.8%	nt	?	8.4%
O=C(CN1CCCc2ccccc21)N1CCc2ccccc21	48.8	?	4.7%	6.8%	16.4µM*	-2.7%
CN(Cc1ccccc1)C(=O)CSc1c2c(nc3ccc(Cl)cc13)CCCC2	nt	16.4µM*	?	2.3%	?	22.4µM*
CCCOc1ccc2cc(C(=O)NCc3ccccc3)c(=O)oc2c1	-12.7	-26.7%	19.8%	-2.7%	-26.6%	-8.2%
O=C(NCC1Cc2cc(F)cc(-c3cnccn3)c2O1)c1cccc(-c2ccccc2F)c1 (stereo not drawn)	nt	23.1µM*	nt	nt	11.6µM*	nt
Cc1cc(C)c2c(c1)C1C=CCC1C(C(=O)O)N2 (stereo not drawn)	nt	nt	-6.4%	-8.2%	nt	5.4%
CCN(CC)CCNC(=O)/C(=C/c1cn(C)c2ccccc12)NC(=O)c1ccc(OC)c(OC)c1	-8.3	?	4.8%	5.1%	-12.4%	8.2%
CCCn1c(-c2cccs2)nc2ccccc21	-20.8	-29.7%	2.2%	-1.1%	-24.8%	-26.3%
O=C(O)COc1ccccc1/C=N/NC(=O)Cc1csc(Nc2cccc(C(F)(F)F)c2)n1	-9.1	-7.6%	3.5%	5.3%	3.2%	7.7%
CC[C@]12c3[nH]c4cc(CCC(=O)N(C)C)ccc4c3CCN1C(=O)[C@@H](CC(=O)NCc1cccc(C(F)(F)F)c1)C[C@@H]2C(=O)N1CCN(C(=O)c2ccco2)CC1	-28.0	?	-26.8%	0.0%[56.1 µM]	20.6µM*	-25.7%
